Source: PubChem BioAssay
HSF1 inh = HSF1 inhibition; activity change, negative = inhibition, % at 7.5 µM (by protocol); NIH3T3-HGL HSE-luciferase, MG132-induced, luminescence 8 h; hits give low values; 0.77% of 300,000 active;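 active = more than half of replicate wells show activity change below -50%, luminescence cut by over half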;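 also: luciferase reports HSF-1 transcriptional activity via heat shock element; 0% = median of DMSO wells and -100% = zero luminescence signal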
MPTP inh = permeability transition pore inhibition | AID 602449 | 1.4% of 360,000 active | inhibition, % at 10 µM | isolated mouse mitochondria, Ca2+ swelling absorbance, 30 min;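 active = inhibition of 50% or more, scaled per plate between neutral and stimulator controls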;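 also: 0% = DMSO wells given calcium and 100% = 1 mM EGTA wells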
Platelet DG rel = modulates dense granule release in human platelets | human platelet-rich plasma, SFLLRN dense granule ATP release, luminescence | inhibition, %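 (compounds screened at 7.5 µM in platelet-rich plasma)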 | 0.22% of 300,000 active | AID 1663;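 active = mean replicate score, as percent of positive control, at or above 50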
HSP90 inh = HSP90 refolding inhibition in rabbit reticulocyte lysate | luciferase refolding luminescence, 3 h | 0.91% of 290,000 active | inhibition, % at 5.6 µM;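 active = inhibition above the screen-wide mean plus 3 SD, computed separately per campaign, cut at about 16% in these data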;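 also: 0% = DMSO wells and 100% = 60 µM geldanamycin wells; inhibitors lower the luminescence because luciferase stays unfolded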
HSF-1 act = increases HSF-1 driven luciferase reporter signal; NIH3T3-HGL HSF-1 luciferase reporter, MG132, 8 h; 100% = twice DMSO control signal; activation, % at 9 µM; 1.7% of 300,000 active; AID 504408;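 active = mean replicate activation of at least 50% with a set share of replicates each reaching 50%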;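 also: 0% = median of the neutral control wells and 100% = twice that signal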
dFosB act = enhances mouse delta FosB homodimer DNA binding | P13346 | purified delta FosB, TAMRA-CDK5 oligo fluorescence polarization; percent of positive-control signal above neutral wells | activation, % at 25 µM | 0.99% of 340,000 active | AID 493131;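 active = mean activation above about 17%, with every replicate also reaching it, limit read from the data, passing the limit was not always enough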
Target sequence (P13346 whole entry, looked up): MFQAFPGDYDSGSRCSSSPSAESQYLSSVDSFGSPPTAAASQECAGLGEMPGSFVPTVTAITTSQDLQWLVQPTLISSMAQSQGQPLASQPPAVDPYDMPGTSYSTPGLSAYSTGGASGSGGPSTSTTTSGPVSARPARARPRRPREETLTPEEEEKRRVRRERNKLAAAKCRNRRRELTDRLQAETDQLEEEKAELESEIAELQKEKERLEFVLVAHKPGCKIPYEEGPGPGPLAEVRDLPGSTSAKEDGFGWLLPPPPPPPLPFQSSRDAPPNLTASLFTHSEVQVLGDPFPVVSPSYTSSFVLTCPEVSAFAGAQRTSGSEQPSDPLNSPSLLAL
Rh123 counter = Rhodamine 123 counter-screen of mitochondrial pore hits. isolated mitochondria, membrane potential, Rhodamine 123 fluorescence. shares compounds with MPTP inh. AID 624504. inhibition, % at 10 µM. 78% of 5,000 active; in the data active = inhibition above about 22%;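 also: 0% = DMSO vehicle and 100% = positive control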
MPTP abs DR = dose response confirmation of mitochondrial permeability transition pore inhibitors; AID 651561; isolated mitochondria swelling, absorbance; IC50, µM; 58% of 780 active; shares compounds with MPTP inh; in the data active = IC50 below about 20 µM
MPTP cs DR = active in counter-screen for permeability transition pore inhibitors; isolated mitochondria counterscreen, fluorescence read-out; IC50, µM; 49% of 780 active; shares compounds with MPTP inh; AID 651564; in the data active = IC50 below about 80 µM
* marks the source's active call; other numbers are inactive results; i = inactive; ? = inconclusive; . = no result shown; ! = not active in a repeat. This is a sample that favours compounds with a hit; in the whole collection about 4.9% have one here.

SMILES	HSF1 inh	MPTP inh	Platelet DG rel	HSP90 inh	HSF-1 act	dFosB act	Rh123 counter	others
CC(C)n1c(-c2ccc(C(C)(C)C)cc2)n[nH]c1=S	-3	68*	-2	2	-7	-8	67*
O=C(Nc1ccc(CN2CCOCC2)cc1)c1ccc(Br)o1	5	0	-2	2	47	-6	.
C=C(C)Cn1c(N2CCN(c3ccc(OC)cc3)CC2)nc2c1c(=O)n(C)c(=O)n2C	3	-1	14	1	-8	-9	.
CCc1nc2ccc(C(=O)N3CCN(c4ccccc4)CC3)cn2c1N(CCC(C)C)CCN(C)C	.	-3	.	.	.	.	.
Cc1nc2ccccc2n1Cc1ccccc1Br	0	73*	-1	6	-1	4	81*
CCCC(NCC(O)COc1ccc(-c2ccccc2)cc1)c1ccccc1 (stereo unspecified)	0	55*	1	-4	9	-9	5	MPTP abs DR=4*;MPTP cs DR=48*
Cc1ccc(C2C3=C(CC(C)(C)CC3=O)NC3=C2C(=O)c2ccccc23)cc1 (stereo unspecified)	7	39	-3	5	22	-6	.
Clc1c(Cl)c(Cl)c2n[nH]nc2c1Cl	1	72*	-17	-3	.	0	77*
NC(=O)c1cccc(-c2cnc3c(Nc4cccc(OC(F)(F)C(F)F)c4)nccn23)c1	.	1	.	.	.	.	.
Cc1cccc(NC(=O)CCNS(=O)(=O)c2cc(Br)cnc2N)c1C	-5	-2	4	-1	7	-6	.
O=C(N/N=C/c1cccc(F)c1)c1ccc(Cl)cc1	19	0	0	-6	17	-1	.
COc1ccccc1NC(=O)c1cccc2c(Br)cccc12	-5	0	0	-1	8	6	.
CCOc1ccc2nc(N3C(=O)/C(=C/c4ccc(Cl)cc4)NC3=S)sc2c1	3	92*	5	-3	9	0	5
Cc1cc(/C=C2/SC(=S)N(c3cccc(Cl)c3)C2=O)c(C)n1-c1cccnc1	-26	63*	1	-2	-32	-2	78*
Cc1ccc(C(C(=O)NCc2ccccc2)N(C(=O)c2ccccn2)c2ccccc2)o1 (stereo unspecified)	5	-1	-4	-5	3	-5	.
CC1(C)CC(c2nc(-c3ccc(Cl)cc3)cs2)CCS1 (stereo unspecified)	3	78*	-4	-2	13	-9	0	MPTP abs DR=>100;MPTP cs DR=58*
CCOc1ccc(C(=O)Nc2ccccc2C(=O)O)cc1	8	1	2	7	29	-2	.
COc1ccc(CNC(=O)c2cccc3c(-c4cccc(C(N)=O)c4)coc23)cc1OC	.	86*	.	.	.	.	83*
Cc1nn(CC(=O)NCCCN2CCC(Cc3ccccc3)CC2)c(=O)c2cc(-c3ccccc3)nn12	?	74*	-9	2	-61	-2	-6	MPTP abs DR=i;MPTP cs DR=>80
COc1ccccc1CNC(=O)COC(=O)c1nccnc1N	-9	1	-8	0	-2	-6	.
CC1(c2nnnn2C2CCCCC2)CCC(=O)N1Cc1ccc2c(c1)OCO2 (stereo unspecified)	.	11	.	.	.	.	.
O=[N+]([O-])c1cc(C(F)(F)F)cc([N+](=O)[O-])c1NCCNC(=S)Nc1cccc(F)c1	7	90*	8	6	17	1	78*
CN(Cc1ccc(F)cc1)S(=O)(=O)c1nnc(NC(=O)c2ccccc2Br)s1	-3	60*	2	-4	-11	-6	71*
CC(C)(C)OC(=O)NN1CC(=O)N2[C@@H](Cc3c([nH]c4ccccc34)C2(C)C)C1=O	11	0	2	-1	10	-4	.
Cc1ccc(OCCSCc2nnc(NC(=O)Nc3cccc(Cl)c3)s2)cc1	-11	93*	-3	-3	-19	-3	85*
SMILES	HSF1 inh	MPTP inh	Platelet DG rel	HSP90 inh	HSF-1 act	dFosB act	Rh123 counter	others
O=S(=O)(Nc1ccc(C(O)(C(F)(F)F)C(F)(F)F)cc1)c1cccc2ccccc12	.	0	.	.	.	.	.
CC(C)C(=O)NC(c1ccc([N+](=O)[O-])cc1)c1c(O)ccc2ccccc12 (stereo unspecified)	1	87*	5	-1	31	4	77*
COc1ccccc1N1CCN(C(=O)c2ccoc2C)CC1	-2	78*	-3	-3	-7	8	-2	MPTP abs DR=>100;MPTP cs DR=>80
[O-][n+]1c2ccccc2[n+]([O-])c2cc(O)ccc21	-7	7	19	-2	8	-8	.
COc1cccc(NC(=O)Nc2nc(SC)ns2)c1	3	69*	3	-2	22	-1	81*
CCOC(=O)Nc1ccc2c(COC(=O)CNS(=O)(=O)c3cccc(Br)c3)cc(=O)oc2c1	12	3	?	8	-5	?	.
N#CC1=C(N)SC(N)=C(C#N)C1Cc1ccccc1	1	77*	7	1	4	-13	73*
COCCNC(=O)C1(C)CCN(C(=O)c2ccc(C(F)(F)F)nc2C)C1 (stereo unspecified)	.	1	.	.	.	.	.
S=C(NCc1ccc(Cl)cc1Cl)NC1CCCCC1	9	106*	-1	0	34	-2	85*
CN(c1ccccc1)S(=O)(=O)c1cccc(NC(=O)c2ccncc2)c1	-7	96*	6	0	-19	-14	69*
O=C(NNC(=O)c1cc(-c2cccnc2)nc2ccccc12)Nc1ccc(Cl)cc1	10	86*	0	1	12	1	86*
CSc1ccccc1CNc1nc(NCC2CC2)nc2ccsc12	.	91*	.	.	.	.	102*
Oc1ccccc1-c1cc(-c2cccc(F)c2)n[nH]1	15	58*	-2	-4	6	3	71*
CN(C)CCCNc1ncnc2c1cnn2Cc1ccccc1Cl	-5	0	1	-2	-9	0	.
O=C(CN1c2cccc3cccc(c23)S1(=O)=O)N1CCN(c2ccccc2)CC1	.	-1	.	.	.	-7	.
Clc1ccc(-c2nnc(NCCN3CCCC3)c3ccccc23)cc1	-2	1	10	-3	-1	-7	.
